According to the supplement of paper PMC6555819:

Assays:
Assay in all cases: PBM binding z-score (relative to random genomic background probes); higher = stronger binding; sequences stand for … in GC…GCGATTGACAGCGTAGAATGAAGG
[1] = system: PPARg:RXRa DBDmut IVT, anti-RXR (DBD mutation: RXRa K156A/R161A, NR concentration 270 nM, RXRa partner concentration 90 nM)
Outline: (§1)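 Regression normalization was applied to scanned fluorescence from custom Agilent 4×180K protein-binding microarrays. Before scanning, arrays were incubated 1 h with ligand-free nuclear receptor dimers, and binding was detected with antibodies against each partner (one per run). Binding z-scores use the random background probes as reference.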

[2] = system: PPARg:RXRa IVT, anti-PPARg (NR concentration 270 nM, RXRa partner concentration 90 nM)
Outline: as §1

[3] = system: PPARg DBDmut:RXRa IVT, anti-PPARg (DBD mutation: PPARg1 K132A/R137A, NR concentration 270 nM, RXRa partner concentration 90 nM)
Outline: as §1

[4] = system: PPARg DBDmut IVT, anti-PPARg (DBD mutation: PPARg1 K132A/R137A, NR concentration 270 nM)
Outline: as §1

[5] = system: PPARg homodimer (NR concentration 180 nM)
Outline: as §1

[6] = system: PXR:RXRa (NR concentration 270 nM, RXRa partner concentration 90 nM)
Outline: as §1

[7] = system: PXR homodimer (NR concentration 270 nM)
Outline: as §1

[8] = system: RARa:RXR (NR concentration 270 nM, RXRa partner concentration 90 nM)
Outline: as §1

[9] = system: RARa homodimer (NR concentration 270 nM)
Outline: as §1

[10] = system: RARb:RXRa (NR concentration 270 nM, RXRa partner concentration 90 nM)
Outline: as §1

[11] = system: RARb homodimer (NR concentration 270 nM)
Outline: as §1

[12] = system: RARg:RXRa (NR concentration 270 nM, RXRa partner concentration 90 nM)
Outline: as §1

[13] = system: RARg homodimer (NR concentration 270 nM)
Outline: as §1

[14] = system: RXRa DBDmut IVT, anti-RXR (DBD mutation: RXRa K156A/R161A, NR concentration 90 nM)
Outline: as §1

[15] = system: RXRa homodimer (NR concentration 180 nM)
Outline: as §1

[16] = system: THRa:RXRa (NR concentration 90 nM, RXRa partner concentration 90 nM)
Outline: as §1

[17] = system: THRa homodimer (NR concentration 90 nM)
Outline: as §1

[18] = system: VDR homodimer (NR concentration 270 nM)
Outline: as §1

Row | Sequence | PBM binding z-score [1] | PBM binding z-score [2] | PBM binding z-score [3] | PBM binding z-score [4] | PBM binding z-score [5] | PBM binding z-score [6] | PBM binding z-score [7] | PBM binding z-score [8] | PBM binding z-score [9] | PBM binding z-score [10] | PBM binding z-score [11] | PBM binding z-score [12] | PBM binding z-score [13] | PBM binding z-score [14] | PBM binding z-score [15] | PBM binding z-score [16] | PBM binding z-score [17] | PBM binding z-score [18]
1 | ATATGTAGGTTCGCTGGGGTCATTCAGACTAGGC | 3.5 | 3.76 | 1.92 | 1.5 | 2.78 | 6.18 | 12.4 | 6.02 | 1.12 | 2.72 | 3.35 | 4.07 | 2.35 | 3.6 | 5.54 | 4.11 | 3.34 | 9.1
2 | GCGACTAGGGCATCAGCAGGTTACCATAACTTAA | 4.76 | 3.7 | -0.562 | -0.523 | 0.128 | -0.0606 | -0.519 | 0.482 | -0.519 | 1.13 | 0.836 | 1.12 | 0.817 | 0.0692 | 0.47 | 0.885 | 0.0227 | -0.299
3 | AATACAGTGTCACTAGGCCAGAGTAGGTACGAAT | 1.71 | 3.04 | 0.806 | 0.257 | 0.169 | -0.342 | -0.144 | -0.182 | -0.0529 | 1.06 | 0.565 | 0.553 | 0.864 | 0.0246 | 0.185 | 0.145 | -0.314 | 0.0225
4 | TCTAGTTGGTCACGGAGCTCACACACGACGGGTA | 2.15 | 2.2 | 0.346 | 0.786 | 0.57 | 0.334 | -0.237 | 0.366 | 0.0423 | 1.5 | 0.591 | 1.04 | 1.24 | 0.372 | 0.925 | -0.123 | -0.466 | -0.521
5 | GCTATTAGTTGAAAGGGCAACCGGATGATTCTCG | 0.432 | 0.892 | 0.0968 | -0.308 | 1.33 | 0.775 | 0.0713 | 1.37 | 1.05 | 2.1 | 2.11 | 1.41 | 1.33 | 0.824 | 1.22 | 0.688 | -0.119 | 0.228
6 | CCTTACGGGTCACTGACAGATTATAGCATTTGGA | 3.42 | 3.85 | 0.84 | 0.266 | 2.31 | 3.04 | 0.241 | 4.3 | 1.11 | 3.93 | 3.01 | 4.96 | 4.43 | 2.1 | 4.89 | 2.38 | 0.495 | 0.842
7 | AGAATGAGGTTAAGCTCAGGGAAACAGAATACAT | 3.66 | 2.98 | 0.873 | 0.751 | -0.0277 | 1.1 | 0.0253 | 2.17 | -0.438 | 2.06 | 0.601 | 2.43 | 1.72 | 1.26 | 2.59 | 2.67 | 0.503 | -0.00367
8 | GGAAAGAGGGCATTCGAGTTGATAGCATGGCGAT | 2.82 | 1.52 | 0.272 | 0.297 | 0.828 | 4.41 | 1.31 | 1.75 | 0.298 | 2.24 | 1.42 | 1.81 | 1.82 | 2.67 | 1.32 | 3.61 | -0.358 | 2.71
